From paper PMC7819943, “Rice protein-binding microarrays: a tool to detect cis-acting elements near promoter regions in rice”
The full ranking holds about 39,000 sequences; the median of “fluorescence intensity (a.u.)” is about 4,300, and the highest 2% start at about 39,000. The sample holds the highest values, similar sequences and a random draw of the others, so the mix is not that of the screen.

target: T1, OsSMF1 (Oryza sativa, UniProt Q6ZLB0 1-436); test: protein-binding microarray (RPBM); PBS, 2% BSA, 51.3 ng/ul salmon testes DNA, 50 uM zinc acetate, 200 nM TF, 25 C, 1 h; high values mean tight binding; conditions: protein: recombinant; tags: N-terminal polyhistidine and DsRed monomer fusion (pET32a); chain copies: 2; label: CyDye5-dUTP incorporated in the synthesized complementary strand; 3' TTTTT single-stranded linker to array surface; dsDNA, one strand shown
T1 sequence: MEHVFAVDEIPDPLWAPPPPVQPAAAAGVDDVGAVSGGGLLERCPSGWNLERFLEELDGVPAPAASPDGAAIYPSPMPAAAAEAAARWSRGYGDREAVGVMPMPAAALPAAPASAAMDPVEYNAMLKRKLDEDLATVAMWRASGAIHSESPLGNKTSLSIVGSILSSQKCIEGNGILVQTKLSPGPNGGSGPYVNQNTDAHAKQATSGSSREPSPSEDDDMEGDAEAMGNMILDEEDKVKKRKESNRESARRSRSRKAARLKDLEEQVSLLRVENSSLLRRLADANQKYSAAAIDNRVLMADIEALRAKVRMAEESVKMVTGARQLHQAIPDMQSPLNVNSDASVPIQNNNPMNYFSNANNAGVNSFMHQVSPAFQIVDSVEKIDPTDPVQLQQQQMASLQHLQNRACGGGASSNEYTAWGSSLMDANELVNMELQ
Outline: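 For the binding signal, per-feature fluorescence intensity was read in arbitrary units on an Axon 4000B scanner. Before scanning, a 2% BSA-blocked custom Agilent array made double-stranded with Cy5-dUTP was washed after 1 h at 25 °C with 200 nM protein and 50 µM zinc acetate. The proteins were Ni–NTA-purified transcription factors with N-terminal polyhistidine and DsRed fusions, expressed in E. coli BL21-CodonPlus.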

| Sequence | binding signal |
| --- | --- |
| ATCAAAGAGGATTCTGTATTGTATTGGCAACAACCGAAAACGGAGTCACCTAGTGCAG | 13800 fluorescence intensity (a.u.) |
| TACAAAATCATCCATCAACCGCAAAATCAGATATCGACCGCGGAGTCACCTAGTGCAG | 3800 fluorescence intensity (a.u.) |
| GATCAAGGAGGCCGTGGCGGACAGGGAGTGCGGGGTGGATCGGAGTCACCTAGTGCAG | 3360 fluorescence intensity (a.u.) |
| TTCCGGCATGCTCAACAATTGGTCCAGGTGTTTGTTCCAGCGGAGTCACCTAGTGCAG | 42200 fluorescence intensity (a.u.) |
| GGATTGACGGGGACGCGGTGGTGGCGCCAACGGATGGACGCGGAGTCACCTAGTGCAG | 6220 fluorescence intensity (a.u.) |
| GCTCTTGAGAATGTTGCTGAGTTGTCAGCTCTCTCCACCCCGGAGTCACCTAGTGCAG | 15700 fluorescence intensity (a.u.) |
| GTTTGAGATGTGTAATAAAGGATCGATCTTGTTGACGATCCGGAGTCACCTAGTGCAG | 3530 fluorescence intensity (a.u.) |
| TGTAGTGTTACAGTATGCCACGTCATCATGCTACGCTATTCGGAGTCACCTAGTGCAG | 43900 fluorescence intensity (a.u.) |
| TTTGCCATTAGCGTACTCACCTAATCTAATCATCGGATTACGGAGTCACCTAGTGCAG | 48900 fluorescence intensity (a.u.) |
| CCTCCTGCTCAGAGGCAGTTCGGTGACGAGCGGGTTGGAGCGGAGTCACCTAGTGCAG | 24400 fluorescence intensity (a.u.) |
| CAGGCTACAGGGCATTTGTGTCATTTTGCAAGAAGGCATACGGAGTCACCTAGTGCAG | 3380 fluorescence intensity (a.u.) |
| CACCCATCTCCTTGCCGGCCTCTCCACCCCGCCTCTTTCGCGGAGTCACCTAGTGCAG | 19000 fluorescence intensity (a.u.) |
| GTTTTATGGTTGGAGGTCATGAATCATACTCGTGTCATAGCGGAGTCACCTAGTGCAG | 7410 fluorescence intensity (a.u.) |
| CTTGCCTCCGCCCATAAATACCACCCGCATTGGCGTTCAGCGGAGTCACCTAGTGCAG | 50900 fluorescence intensity (a.u.) |
| CCGGAAAATCTATCTGTGCTTATAAATAGCCATTATCCAACGGAGTCACCTAGTGCAG | 57400 fluorescence intensity (a.u.) |
| CATATAATTGATAGCAGCATGACAGATTGCCAGTTAGCCGCGGAGTCACCTAGTGCAG | 3290 fluorescence intensity (a.u.) |
| GGAATGGATAGTGTTCTCGGAAGGAAATTGGTGCTGATGTCGGAGTCACCTAGTGCAG | 45600 fluorescence intensity (a.u.) |
| CAGATCGGCAGACCAGACCACGTGTACACCCAACACGAGGCGGAGTCACCTAGTGCAG | 8390 fluorescence intensity (a.u.) |
| ACAAATAAATCCTTAAATACACTAACTATCGAATGCACGCCGGAGTCACCTAGTGCAG | 41300 fluorescence intensity (a.u.) |
| TTGGAATGCTGAAATTATTAGGGGACTATTCAAATTGATGCGGAGTCACCTAGTGCAG | 39200 fluorescence intensity (a.u.) |
| TTGTCCGATGTGGCAGTTGAGTCAGCATGAGACCCACGTACGGAGTCACCTAGTGCAG | 14200 fluorescence intensity (a.u.) |

| Sequence | binding signal |
| --- | --- |
| GCACCGGTTTTGATAGTTGAGGGACTTGTTGTATCTGGTTCGGAGTCACCTAGTGCAG | 29200 fluorescence intensity (a.u.) |
| GCACCTCGTTAGGCTTCATGGTCATGGCTCGTCGCTGACGCGGAGTCACCTAGTGCAG | 6120 fluorescence intensity (a.u.) |
| AACTTTCATAAGCAAAATATCAAACGACTTATAATTTTATCGGAGTCACCTAGTGCAG | 26300 fluorescence intensity (a.u.) |
| TCAGAGAGCTGACAGCGTGTTCAGGCCGTTCGATTTTGGTCGGAGTCACCTAGTGCAG | 5030 fluorescence intensity (a.u.) |
| AGCTATCATGTAAGCGTCACGTCAATGCGATGCAGGGGCGCGGAGTCACCTAGTGCAG | 4630 fluorescence intensity (a.u.) |
| AAAGTAGTTTTACACGTAAATCGGGCGCTGACGTTATCAGCGGAGTCACCTAGTGCAG | 5310 fluorescence intensity (a.u.) |
| CAGAAACCAACCAACACAAGACACCGACCGACGCCGACCACGGAGTCACCTAGTGCAG | 8450 fluorescence intensity (a.u.) |
| TCATACACATACAACTTTTCAGTCACATCATTTACAATTTCGGAGTCACCTAGTGCAG | 29000 fluorescence intensity (a.u.) |
| ATAATGCTGACTGAACTGCCATGTGTACGCCACGTAGACCCGGAGTCACCTAGTGCAG | 27600 fluorescence intensity (a.u.) |
| CTCTCTCTCGGCTTCCACTCCCGTCTCCTCGTCTCCTCGCCGGAGTCACCTAGTGCAG | 4090 fluorescence intensity (a.u.) |
| TTTTATTTCATTATATGATCCCATCAAATATAAATTAGCACGGAGTCACCTAGTGCAG | 48500 fluorescence intensity (a.u.) |
| AGATTTGTGCTCTGACCCACTTCACTCACTTAGTCTCTAGCGGAGTCACCTAGTGCAG | 3630 fluorescence intensity (a.u.) |
| TAAGCTAACCTTGTACTAAGATGTGACACATCCAAGTACACGGAGTCACCTAGTGCAG | 3630 fluorescence intensity (a.u.) |
| TCACTTCTCTCCTCCACATGTGCATACAACTGACTTATAACGGAGTCACCTAGTGCAG | 4660 fluorescence intensity (a.u.) |
| GCTGCTCTCTCTCTCTCTCTCTCCCATCTCGTCCTCGCTTCGGAGTCACCTAGTGCAG | 19400 fluorescence intensity (a.u.) |
| CGCAAACATTTTCGGAATATACGAATCCAGCGTTGCACTGCGGAGTCACCTAGTGCAG | 3250 fluorescence intensity (a.u.) |
| ATGACGATGGTTAATCCAAATAACATATTGGCCCGGGTTCCGGAGTCACCTAGTGCAG | 49900 fluorescence intensity (a.u.) |
| TTCTTTCATCAATTACTAGGCCTAGATGGGTAATTTTGGTCGGAGTCACCTAGTGCAG | 3200 fluorescence intensity (a.u.) |
| ATAGTTAGGTGACAATTGACAAGTGTCAAGTTGTGTATGACGGAGTCACCTAGTGCAG | 3360 fluorescence intensity (a.u.) |
| GCCCCGCGGCTTCCGGCTGCCGTCGCCGCGAGCCCCGTGGCGGAGTCACCTAGTGCAG | 5050 fluorescence intensity (a.u.) |
| CATCACGCTGACGTGTCCTTTCGTTTGGACACGGACATCTCGGAGTCACCTAGTGCAG | 15000 fluorescence intensity (a.u.) |

| Sequence | binding signal |
| --- | --- |
| TATCAAAATCCACTGCAACATTTAATACATACATAGTGAACGGAGTCACCTAGTGCAG | 21300 fluorescence intensity (a.u.) |
| TGCGGATCTAATTGCCACGTAAGCGCCACGACAATGACACCGGAGTCACCTAGTGCAG | 16800 fluorescence intensity (a.u.) |
| CTTGTCGCATCTGAACGTGTCGAGTCACACCTGTGTGTTACGGAGTCACCTAGTGCAG | 8330 fluorescence intensity (a.u.) |
| TTGGCGTGACTAGGCGCAATTTCTGCAAATTGGAGCTCGGCGGAGTCACCTAGTGCAG | 7820 fluorescence intensity (a.u.) |
| GGATATGTATAACAATGTGGGTCAGCAATATTGAACTATGCGGAGTCACCTAGTGCAG | 3650 fluorescence intensity (a.u.) |
| TATTAATTTCCAAATAAATTGCTATGTCAATGCCACGTCACGGAGTCACCTAGTGCAG | 40900 fluorescence intensity (a.u.) |
| GCTGGTTTGATTAGATCTTCATCCCACGTGGCATTGACGTCGGAGTCACCTAGTGCAG | 25100 fluorescence intensity (a.u.) |
| CTACATCAGCTATATCTATTGTTGCTCTTACACTAAATTACGGAGTCACCTAGTGCAG | 23700 fluorescence intensity (a.u.) |
| TGTGTTCCCTTTCGGTACGTTGTATTTCGACCCTGACGTTCGGAGTCACCTAGTGCAG | 42700 fluorescence intensity (a.u.) |
| TCCCTGCGAAATTGTACACATCAACACAACATAAGGTCGACGGAGTCACCTAGTGCAG | 3700 fluorescence intensity (a.u.) |
| AGAGAATTATGGAGAGGGGAGGGGAGGGGCAGCAAAAGAGCGGAGTCACCTAGTGCAG | 4210 fluorescence intensity (a.u.) |
| GCTCTCGCTGACGCTGCCGCTCCGCCTGCCTCCGCCCGCGCGGAGTCACCTAGTGCAG | 3900 fluorescence intensity (a.u.) |
| CTCGATACAGAGTGAGCGGGGTATGGCAATGACGAGCTATCGGAGTCACCTAGTGCAG | 3160 fluorescence intensity (a.u.) |
| AGATGGGAAATAAAGGGTGGTGACATGGCACACTGACATGCGGAGTCACCTAGTGCAG | 10800 fluorescence intensity (a.u.) |
| ATACACACATATCCGCGCCATTATAAATTTGACAGCATTTCGGAGTCACCTAGTGCAG | 3440 fluorescence intensity (a.u.) |
| GATGACGACGGCGATGACGGCGGGGCGGTTTGGAGCGGGGCGGAGTCACCTAGTGCAG | 4720 fluorescence intensity (a.u.) |
| ACTAAACAGATTTTCTTTAAAGTTTATGCAGAAAAGTTTCCGGAGTCACCTAGTGCAG | 5060 fluorescence intensity (a.u.) |
| AGGTGGAGGCGCCGGTGTGGGTGGTGGAGCGGGAGGAGGTCGGAGTCACCTAGTGCAG | 4096 fluorescence intensity (a.u.) |
| TGGTGCTGTGGTGGTGGTGGTCATGGACTCATTGGGCATGCGGAGTCACCTAGTGCAG | 3180 fluorescence intensity (a.u.) |
| CTCGCGTCGCCACGCAACTTAATTAATTTAGCCCCTAATTCGGAGTCACCTAGTGCAG | 3640 fluorescence intensity (a.u.) |
| ACTTGATCAGCACACTCTGGTGACATGACAGCTGTAAAGTCGGAGTCACCTAGTGCAG | 4180 fluorescence intensity (a.u.) |
